Measurements reported in PubChem BioAssay.
Entries with a potency or affinity are not part of this list. Records with an inconclusive call do not appear. Active and inactive are the calls of the source. Unless noted, the rule behind the calls is not given here.

How the values were obtained:
[1] = RMG-1 ovarian cancer cell viability loss – cherry-pick, dose response (AID 687029;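 active = signal drop whose fitted half-maximal concentration is at most twice the top valid dose, in every test run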;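 note: cells exposed to compound for 96 hours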)
[2] = IOSE-T80 viability loss, PAX8-independent line – cell-based, cherry-pick, selectivity assay for PAX8 inhibitor project, dose response (AID 687032;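 active = fitted half-maximal concentration for viability loss no higher than twice the top valid dose, in every repeat run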;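 note: cells exposed to compound for 96 h before reading; 0% = neutral control wells and -100% = 2 µM mitoxantrone kill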)
[3] = CMV-driven luciferase expression suppression in HEK293 – cell-based, luminescence, dry powder, counter-screen for Pax8 inhibitor project, dose response (AID 743020;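 active = signal-lowering compounds whose fitted half-maximal concentration is at or below twice the top tested dose in every run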;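 note: HEK293 cells stably expressing the CMV luciferase reporter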)
[4] = general cell-killing toxicity readout – plate reader, dry powder samples, cytotoxicity control for PAX8 inhibitor project, dose response (AID 743021)
[5] = IGROV1 cell killing – plate reader, dry powder samples, PAX8 inhibitor project, dose response (AID 743043);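 note: more negative means fewer viable cells or more cytotoxicity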
[6] = A2780 cell killing – plate reader, dry powder samples, cytotoxicity control, dose response (AID 743046);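 note: 0% = neutral control wells and -100% = cytotoxic reference compound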
[7] = toxicity toward immortalized ovarian surface epithelium – cell-based, plate reader, dry powder samples, cytotoxicity control for PAX8 inhibitor project, dose response (AID 743045);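 note: 0% = neutral control median and -100% = positive control median; more negative values mean more cell killing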
[8] = OVCAR8 cell viability loss – plate reader, dry powder samples, PAX8 project, dose response (AID 743197)
[9] = OVCAR-3 cell viability loss – plate reader, dry powder samples, PAX8 inhibitor project, dose response (AID 743044); settings: max activity: at 35 µM, hits give low values unless noted

Measured: max activity

COc1ccc(S(=O)(=O)Nc2ccc3c(c2)C(=O)N([C@@H](C)CO)C[C@@H](C)[C@@H](CN(C)Cc2ccc(C(F)(F)F)cc2)OCCCC[C@@H](C)O3)cc1
not listed: [7] | [8] | [9]
inactive: all other assays above

O=C(Nc1ccc(F)cc1)N[C@H]1CC[C@H](CCNC(=O)c2cc(Cl)cc(Cl)c2)O[C@H]1CO
not listed: [9]
inactive: all other assays above

C[C@@H]1CN([C@H](C)CO)C(=O)c2cc(NC(=O)Nc3ccc(C(F)(F)F)cc3)ccc2O[C@@H](C)CCCCO[C@H]1CN(C)S(=O)(=O)c1ccccc1
not listed: [9]
inactive: all other assays above

COc1ccccc1S(=O)(=O)N1CC[C@H]2[C@@H](CO)N(C)c3ccc(-c4ccc(C#N)cc4)cc3[C@H]21
not listed: [6] | [9]
inactive: all other assays above

C[C@H]1CCCCO[C@@H](CN(C)Cc2ccc3c(c2)OCO3)[C@@H](C)CN([C@@H](C)CO)C(=O)c2cc(NC(=O)Nc3ccc(F)cc3)ccc2O1
not listed: [9]
inactive: all other assays above

COc1ccc(C#Cc2ccc([C@@H]3[C@H](CO)N4CCCCN(C(=O)Nc5ccc(F)cc5)C[C@@H]34)cc2)cc1
inactive: [1] | [2] | [3] | [4] | [9] -123% [at 30 µM, hits give low values] | [7]

O=C(C[C@@H]1C[C@@H]2c3cc(NC(=O)Cc4ccncc4)ccc3O[C@@H]2[C@H](CO)O1)NCc1ccc(-c2ccccc2)cc1
not listed: [9]
inactive: all other assays above

C[C@@H]1CN([C@@H](C)CO)C(=O)Cc2cc(NC(=O)Nc3ccc(C(F)(F)F)cc3)ccc2O[C@H]1CN(C)C(=O)NC1CCCCC1
not listed: [9]
inactive: all other assays above

C[C@@H]1CCCCO[C@H](CN(C)Cc2ccccc2)[C@H](C)CN([C@@H](C)CO)C(=O)c2cc(NC(=O)Nc3ccc(C(F)(F)F)cc3)ccc2O1
not listed: [7] | [9]
inactive: all other assays above

CC(C)NC(=O)N(C)C[C@H]1OCCCC[C@H](C)Oc2ccc(NC(=O)Nc3ccc(C(F)(F)F)cc3)cc2C(=O)N([C@H](C)CO)C[C@@H]1C
not listed: [9]
inactive: all other assays above

C[C@H](CO)N1C[C@H](C)[C@H](CN(C)Cc2ccc(Cl)c(Cl)c2)OCCCC[C@H](C)Oc2ccc(NS(=O)(=O)c3ccc(F)cc3)cc2C1=O
not listed: [9]
inactive: all other assays above

C[C@@H]1CCCCO[C@H](CN(C)Cc2ccc(C(=O)Nc3ccccc3N)cc2)[C@@H](C)CN([C@@H](C)CO)C(=O)c2cc(NS(=O)(=O)c3ccc(Cl)cc3)ccc2O1
not listed: [7] | [8] | [9]
inactive: all other assays above

O=C(C[C@@H]1CC[C@@H]2[C@H](COC[C@@H](O)CN2S(=O)(=O)c2cccc(Cl)c2)O1)Nc1ccc(-c2ccccc2)cc1
not listed: [9]
inactive: all other assays above

Cc1ccc(S(=O)(=O)Nc2ccc3c(c2)C(=O)N([C@H](C)CO)C[C@@H](C)[C@@H](CN(C)Cc2ccc4c(c2)OCO4)OCCCC[C@@H](C)O3)cc1
not listed: [6] | [9]
inactive: all other assays above

C[C@@H]1CCCCO[C@H](CN(C)Cc2ccc(C(F)(F)F)cc2)[C@H](C)CN([C@@H](C)CO)C(=O)c2cc(NC(=O)c3ccccc3)ccc2O1
not listed: [7] | [8] | [9]
inactive: all other assays above

C[C@@H]1CN([C@H](C)CO)C(=O)c2cc(NS(=O)(=O)c3ccc(Cl)cc3)ccc2O[C@@H](C)CCCCO[C@@H]1CN(C)Cc1ccc(Cl)c(Cl)c1
not listed: [6] | [9]
inactive: all other assays above

Cc1cccc(S(=O)(=O)N2CC[C@@H]3[C@H](CO)N(C)c4ccc(-c5ccc(C#N)cc5)cc4[C@@H]32)c1
not listed: [9]
inactive: all other assays above

C[C@H](CO)N1C[C@H](C)[C@@H](CN(C)Cc2ccc(C(F)(F)F)cc2)OCCCC[C@H](C)Oc2ccc(NC(=O)Cc3ccccc3)cc2C1=O
not listed: [9]
inactive: all other assays above

COc1cccc(-c2ccc3c(c2)[C@H]2[C@H](CCN2C(=O)NC2CCCCC2)[C@@H](CO)N3C)c1
not listed: [6] | [9]
inactive: all other assays above

CS(=O)(=O)N1CC(=O)N2[C@H](CO)[C@H](c3ccc(C#CCC4CCCC4)cc3)[C@H]2C1
not listed: [6] | [9]
inactive: all other assays above

COc1ccc(-c2ccc3c(c2)[C@H]2[C@H](CCN2S(=O)(=O)c2ccc(OC)cc2)[C@@H](CO)N3C)cc1
not listed: [7] | [8] | [9]
inactive: all other assays above

C[C@@H]1CCCCO[C@@H](CN(C)Cc2ccc(C(F)(F)F)cc2)[C@H](C)CN([C@@H](C)CO)C(=O)c2cc(NC(=O)Nc3ccc(F)cc3)ccc2O1
not listed: [9]
inactive: all other assays above

COc1ccccc1-c1ccc2c(c1)[C@@H]1[C@@H](CCN1S(=O)(=O)c1ccccc1F)[C@H](CO)N2
not listed: [9]
inactive: all other assays above

C[C@@H]1CN([C@H](C)CO)S(=O)(=O)c2ccc(C#Cc3ccc(F)cc3)cc2O[C@H]1CN(C)C(=O)NC1CCCCC1
not listed: [9]
inactive: all other assays above

C[C@H](CO)N1C[C@H](C)[C@H](CN(C)CC2CCCCC2)Oc2ccc(NS(=O)(=O)c3ccc(Cl)cc3)cc2CC1=O
not listed: [9]
inactive: all other assays above

C[C@@H]1CN([C@H](C)CO)C(=O)c2cc(NS(=O)(=O)c3cccs3)ccc2O[C@@H](C)CCCCO[C@H]1CN(C)Cc1ccc(Cl)c(Cl)c1
not listed: [9]
inactive: all other assays above

C[C@@H]1CCCCO[C@@H](CN(C)S(=O)(=O)c2ccc(Cl)cc2)[C@H](C)CN([C@@H](C)CO)C(=O)c2cc(N(C)C)ccc2O1
not listed: [9]
inactive: all other assays above

C[C@@H]1CN([C@H](C)CO)C(=O)c2cc(NC(=O)Nc3ccc(F)cc3)ccc2O[C@@H](C)CCCCO[C@H]1CN(C)C(=O)NC1CCCCC1
not listed: [9]
inactive: all other assays above

O=C(C[C@@H]1C[C@H]2c3cc(NC(=O)Nc4ccc(C(F)(F)F)cc4)ccc3O[C@H]2[C@H](CO)O1)NCc1ccc(Cl)cc1
not listed: [9]
inactive: all other assays above

C[C@H]1CN([C@@H](C)CO)C(=O)Cc2cc(NC(=O)Nc3ccc(F)cc3)ccc2O[C@H]1CN(C)Cc1ccc(Cl)c(Cl)c1
not listed: [9]
inactive: all other assays above

C[C@H](CO)N1C[C@H](C)[C@H](CN(C)S(=O)(=O)c2ccc(F)cc2)OCCCC[C@H](C)Oc2ccc(NS(=O)(=O)c3ccc(Cl)cc3)cc2C1=O
inactive: [1] | [2] | [3] | [4] | [9] -16.9% [at 4.2 µM, hits give low values] | [7] | [8]

C[C@H]1CCCCO[C@H](CN(C)C(=O)Nc2cccc3ccccc23)[C@@H](C)CN([C@@H](C)CO)C(=O)c2cc(NS(=O)(=O)c3ccc(F)cc3)ccc2O1
inactive: [1] | [2] | [3] | [4] | [9] 28.1% [at 0.5 µM, hits give low values] | [7] | [6]

COc1cccc(-c2ccc([C@H]3[C@@H](CO)N(C(=O)c4ccccn4)[C@H]3C#N)cc2)c1
inactive: [1] | [2] | [3] | [4] | [9] -40.2% | [7] | [6]
